# Sampled rows, rich in hits. Any-hit rate of the full collection: about 21%.
# NS1 inh = qHTS Assay for Inhibitors of Influenza NS1 Protein Function | Potency, µM (doses to about 46.1 µM), inactives show top-dose activity, positive = more growth | actives 0.4% (n = 270,000); calls by dose curve; note: potency is the fitted concentration of half-maximal effect; actives are rising curves; nearly all actives have a fitted effect of over 50% in size
#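 Recovery from NS1-induced slow growth read by OD600 in budding yeast switched to galactose assay medium (pH 6.0, -URA) at 1:100 dilution. Compound 23 nl per well; the matching strain lacking NS1 serves as control.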
# Pf growth 48h = Primary qHTS for delayed death inhibitors of the malarial parasite plastid, 48 hour incubation; P. falciparum luciferase growth in erythrocytes, 48 h; Potency, µM (doses to about 28.7 µM), without a hit: at the highest dose activity change, negative = inhibition, actives largely listed as inhibitors; actives 5.9% (n = 310,000); note: potency is the fitted concentration of half-maximal effect; % is set by controls: 0 for no effect and ±100 for the full control effect
#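 First compound was added to culture medium, then infected red cells at 0.1% parasitemia and 2% hematocrit (final). After incubation at 37 C under 5% CO2, luciferase detection reagent was dispensed and light output recorded.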
# Pf growth 96h = Primary qHTS for delayed death inhibitors of the malarial parasite plastid, 96 hour incubation | P. falciparum luciferase reporter growth, 96 h | Potency, µM (series often up to 28.7 µM), inactives show at the highest dose activity change, negative = inhibition, usual class: inhibitors | actives 6.9% (n = 320,000); note: potency is the fitted concentration of half-maximal effect; % is set by controls: 0 for no effect and ±100 for the full control effect
#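 Luminescence readout: decreased luciferase signal marks inhibited growth of reporter-expressing P. falciparum in infected red cells (2% hematocrit, 0.05% parasitemia final), exposed to compound two generations (96 h, 37 C, 5% CO2).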
# Shiga toxin inh = A qHTS for Small Molecule Inhibitors of Shiga Toxin; Vero cells, Shiga toxin protein synthesis inhibition reporter; inhibition, % at 38.7 µM; actives 9.2% (n = 290,000); in the data active = inhibition mostly above about 28%, no sharp cut-off; inactive = mostly below about 43%; note: 0% is about no effect
# Sm TGR block = qHTS Assay for the Inhibitors of Schistosoma Mansoni Peroxiredoxins. Potency, µM (series often up to 114 µM), for the others: at the highest dose activity change, negative = inhibition, usual class: inhibitors. actives 3% (n = 360,000). AID 485364, 2010. purified TGR, DTNB reduction, TNB absorbance 405 nm; note: potency is the fitted concentration of half-maximal effect; % is set by controls: 0 for no effect and ±100 for the full control effect; nearly all actives have a fitted effect of over 60% in size
#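 Kinetic colorimetric format: TGR-catalysed, NADPH-driven DTNB reduction monitored via TNB absorbance. Enzyme dispensed at 20 nM; compound exposure 15 min at room temperature before reaction start.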
# Cycloheximide cs = Cycloheximide Counterscreen for Small Molecule Inhibitors of Shiga Toxin; cell reporter, cycloheximide protein synthesis inhibition counterscreen; max response, %; actives 12% (n = 300,000); in the data active = max response mostly above about 13%, no sharp cut-off; inactive = mostly below about 14%; note: read at 38.3 µM for the half of the compounds with a filed dose; 0% is about no effect
# * = called active by the depositor; ? = inconclusive; · = no result given. Unless noted, calls come from the whole dose curve; as a rule, active = well fitted curve in the direction sought with a large enough effect; inconclusive = small, poorly fitted or top-dose-only effect, or another doubt; inactive = no such curve, though single readings can be large; an effect the other way counts as inactive or inconclusive.
SMILES,NS1 inh,Pf growth 48h,Pf growth 96h,Shiga toxin inh,Sm TGR block,Cycloheximide cs
O=C(O)CC[C@]1(C(=O)O)CCC(=O)c2ccccc21,0%,·,·,·,·,·
Fc1cccc(NCc2cccn2-c2nnc(N3CCOCC3)s2)c1,·,·,·,·,-2%,·
Cc1ccc(CNC(=O)C2c3ccccc3C(=O)N(C)C2c2c[nH]c3ccccc23)o1 (centres undefined),-13%,?,17%,2,50µM*,16
Cc1cccc(Cn2c(=O)c3c(nc4n3CCCN4Cc3ccccc3)n(C)c2=O)c1,-4%,13µM*,·,-1,13%,-3
CC(=O)N1CCc2cc(S(=O)(=O)CCC(=O)Nc3cc(C)cc(C)c3)ccc21,1%,-7%,-15%,-11,-9%,-8
CC(C)OC(=O)c1nn2c(C(F)(F)F)cc(-c3ccc(Br)o3)nc2c1Br,5%,-7%,33%,-13,20µM*,-9
COc1ccc(CCNC(=O)CSc2cc(=O)n(C)c3ccccc23)cc1OC,·,·,·,·,-4%,·
O=C(C[n+]1cc(-c2ccc(F)cc2)n2c1CCC2)c1cccs1,1%,8.3µM*,?,89*,4%,18*
O=C(NC1CC(=O)N(c2ccc(F)cc2)C1)c1ccc(S(=O)(=O)N2CCOCC2)cc1 (centres undefined),·,·,·,·,10%,·
COC(=O)CC(c1ccc(C(C)C)cc1)n1cccc1 (centres undefined),·,87%,?,33,1%,8
O=[N+]([O-])c1ccc(-n2nnnc2-c2ccccc2)c([N+](=O)[O-])c1,-12%,0%,?,-3,18µM*,-4
Cc1c(NS(=O)(=O)c2ccc(C(=O)NCc3ccccc3)cc2)c(=O)n(-c2ccccc2)n1C,·,-8%,-11%,-7,-4%,-1
O=C(COC(=O)Cc1c(Cl)cccc1Cl)Nc1ccc2[nH]c(=O)[nH]c2c1,·,-8%,-3%,·,-7%,·
O=C(O)c1cc(N=Nc2ccc([N+](=O)[O-])cc2)ccc1O,-4%,·,·,·,·,·
N#Cc1ccc(COC(=O)c2ccccn2)cc1,·,15%,7%,21,3%,6
CCc1ncc(CN2CCCC(C(=O)Nc3cccc(-c4ccc(F)cc4)c3)C2)cn1 (centres undefined),-5%,?,?,-32,3%,-1
Cc1ccc(/C(N)=N/OC(=O)CCC2CCCC2)cc1,3%,37%,-2%,3,-1%,-3
CCOC(=O)NC(=O)CN1C(=O)NC(C)(c2ccccc2)C1=O (centres undefined),6%,24%,1.9µM*,-9,0%,7
COc1ccc2c(C)cc(SCC(=O)Nc3ccc(Cl)cn3)nc2c1,6%,14%,0%,13,4%,3
CCOC(=O)c1sc2nc3n(c(=O)c2c1C)CCC(C)CC3 (centres undefined),-33%,·,-3%,-3,-2%,1
COc1ccc(N(Cc2ccccc2)S(=O)(=O)c2cccc(C(=O)Nc3ncccc3C)c2)cc1,·,?,?,·,9%,·
Cc1ccc(CNc2ncnc3c2cnn3-c2ccccc2)cc1,16%,13%,-20%,-5,-8%,1
N#Cc1c(NC2CCCCC2)nc(-c2ccco2)c2c1CCCC2,9%,·,?,-5,35µM*,-7
CCOc1ccccc1N1CCN(C(=O)CCCN2C(=O)c3cccc4cccc(c34)C2=O)CC1,-10%,?,9.3µM*,-7,4%,-3
C=CCn1c(C)cc(C(=O)CSc2nnc(C3CC3)n2C2CC2)c1C,·,45%,-1%,·,4%,·
SMILES,NS1 inh,Pf growth 48h,Pf growth 96h,Shiga toxin inh,Sm TGR block,Cycloheximide cs
O=C(COC(=O)Cc1ccc(-c2ccccc2)cc1)NCc1ccc(F)cc1,0%,16%,-16%,11,19%,15*
O=c1[nH]c2ccc(NC(=S)NC3CCCCC3)cc2[nH]1,·,1%,67%,11,-10%,1
COc1ccccc1C(=O)NC(=Nc1nc2ccccc2o1)NC(=O)c1ccccc1OC,-4%,?,-28%,22*,2%,17*
Cc1ccc(-n2c(C)nc3oc4ccccc4c(=O)c3c2=O)cc1,8%,186%,-59%,121*,-1%,47*
Cc1ccc(CCNC(=O)C2CC(c3ccccc3[N+](=O)[O-])=NO2)cc1 (centres undefined),-4%,36%,?,14,0%,9
O=C(NCCc1ccccc1)C1CCCN(S(=O)(=O)c2cccnc2)C1 (centres undefined),-4%,-4%,11%,14,28%,14
C(=C\c1ccccn1)/c1ccncc1,?,54%,96%,78*,0%,21*
CCOC(=O)c1cc(-c2ccccc2)n(CCCC(=O)Nc2cccc(Cl)c2C)c1C,·,·,·,·,37%,·
Cc1c(-c2ccco2)[n+](=O)c2c(n1[O-])CCC2,8%,18%,15µM*,2,-4%,4
Oc1cc(-c2ccncc2)cc2cccnc12,·,?,5.2µM*,·,-10%,·
N#Cc1c(-c2ccccc2)cc(-c2ccc(O)cc2)nc1N,-19%,?,-12%,8,-22%,-1
Cc1ccc(CCNC(=O)C2CC(c3ccc(C(F)(F)F)cc3)=NO2)cc1 (centres undefined),4%,38%,-3%,-5,-9%,11
Cc1ccsc1CCNC(=O)C1CCC(=O)N(CCc2cccc(F)c2)C1 (centres undefined),-15%,18%,?,120*,0%,46*
O=C(/C=C/c1ccccc1Cl)NCCc1ccccc1,-30%,?,12µM*,77*,11%,50*
O=C(O)[C@@H](c1ccccc1)[C@@H](C(=O)O)c1ccccc1,-4%,·,·,·,·,·
Cc1cc(C)c(O)c(-c2cc(C(=O)Nc3cccnc3)[nH]n2)c1,1%,2.9µM*,2.9µM*,98*,8%,29*
CC(C(=O)Nc1cccc(C#N)c1)n1nc(-c2ccccc2)c2c(c1=O)CCCC2 (centres undefined),·,·,·,·,3%,·
